{"source": "PubChem BioAssay (NCI)", "note": "This is part of a sample that, as a whole, favours compounds with a hit. Of some 83,000 tested, about 20% had one in any assay.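 48-hour exposure, single concentration, 96-well plates; percent growth endpoint where 0 means no net growth. Active: below 10.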 Active and inactive are the calls of the source."}
{"system": "DU-145 prostate", "experiment": "NCI-60 one-dose screen, 48 h (100 = growth as untreated, 0 = no growth, -100 = all killed)", "details": "10 µM"}
{"smiles": "COc1ccc2oc(=O)cc(C(c3ccc[nH]3)c3ccc[nH]3)c2c1", "growth": "13.3% (inactive)"}
{"smiles": "CCCN(CCC)CCCNC(=O)c1cc2c(-c3ccc(OC)c(OC)c3)nn(C)c2s1", "growth": "13% (inactive)"}
{"smiles": "N#Cc1c(-c2ccccc2)nc(SCC(=O)N2CCOCC2)[nH]c1=O", "growth": "112% (inactive)"}
{"smiles": "COc1ccc(NC(=O)c2sc3nc4c(cc3c2N)C(O)CCC4)cc1", "note": "(stereo unspecified)", "growth": "93.3% (inactive)"}
{"smiles": "COc1cccc2c1O/C(=C\\c1ccc([N+](=O)[O-])s1)C2=O", "growth": "80.4% (inactive)"}
{"smiles": "N#Cc1cnc2ccc(NCc3cnc[nH]3)cc2c1Nc1ccc(F)c(Cl)c1", "growth": "39.5% (inactive)"}
{"smiles": "O=C1/C(=C/c2ccc(O)cc2)Oc2ccc(Cl)cc21", "growth": "114% (inactive)"}
{"smiles": "Cc1ccc([P+](Cc2ccccc2)(c2ccccc2)c2ccccc2)cc1", "growth": "32.3% (inactive)"}
{"smiles": "CCOC(=O)c1c(C)n(-c2ccc(Cl)cc2)c2ccc(OC(=O)/C=C/c3ccccc3)cc12", "growth": "91% (inactive)"}
{"smiles": "O=C(O)CCCN1C(=O)NC2(C1=O)c1ccccc1-c1ccccc12", "growth": "105% (inactive)"}
{"smiles": "Cc1cc(C)c2nc(C)c(C)[n+]([O-])c2c1", "growth": "110% (inactive)"}
{"smiles": "CCOC(=O)c1sc(Nc2ncccn2)nc1-c1ccccn1", "growth": "92.3% (inactive)"}
{"smiles": "COc1ccc(-c2[nH]ncc2/C=C/c2cc(C(F)(F)F)[nH]c(=O)n2)cc1", "growth": "108% (inactive)"}
{"smiles": "COc1ccc(-c2nc(-c3nc4ccc(C)cc4[nH]3)c3ccccn23)cc1", "growth": "52.2% (inactive)"}
{"smiles": "CC(Oc1ccc(Cl)cc1)c1ccccc1", "note": "(stereo unspecified)", "growth": "107% (inactive)"}
{"smiles": "CCCCCCCCCCN=C(c1ccc(N(C)C)cc1)c1ccc(N(C)C)cc1", "growth": "28.5% (inactive)"}
{"smiles": "c1ccc(COCC[P+](c2ccccc2)(c2ccccc2)c2ccccc2)cc1", "growth": "15% (inactive)"}
{"smiles": "COCCOC(=O)NC(=O)Nc1ccc(/C(=N/O)c2ccc(Cl)cc2)cc1", "growth": "4.9% (active)"}
{"smiles": "O=C(O)c1ccc(CNc2ccc(C(=O)CCl)cc2)cc1", "growth": "101% (inactive)"}
{"smiles": "CC(C)C[C@H](NC(=O)CCn1ccc2ccccc2c1=O)B(O)O", "growth": "59.6% (inactive)"}
{"smiles": "COc1cc(CSc2nc3ccc(Cl)cc3c(=O)n2Cc2ccccc2)cc(OC)c1OC", "growth": "40.8% (inactive)"}
{"smiles": "c1ccc(CNc2nc(Nc3ccc(-c4nc5ccccc5[nH]4)cc3)c3cn[nH]c3n2)cc1", "growth": "25.5% (inactive)"}
{"smiles": "CCCCCCCCCCCC(=O)NCCCN(C)C", "growth": "107% (inactive)"}
{"smiles": "CCCc1c(C)nc2scc(-c3ccc(Cl)cc3)n2c1=O", "growth": "105% (inactive)"}
{"smiles": "COc1ccc(/C=C2\\SC(=S)N(CCCN3CCOCC3)C2=O)c(OC)c1", "growth": "100% (inactive)"}
{"smiles": "CCCCN(CCCC)c1ccc(C(=NC(C)CCCN(CC)CC)c2ccc(N(C)C)cc2)cc1", "note": "(stereo unspecified)", "growth": "21.1% (inactive)"}
{"smiles": "CCN(CC)CCOC(=O)c1ccc(N=Nc2ccc(O)c(OC)c2)cc1", "growth": "108% (inactive)"}
{"smiles": "CCc1ccc(-c2nnc(COc3ccc(-c4nc5ccc(C)cc5[nH]4)cc3OC)o2)cc1", "growth": "48.5% (inactive)"}
{"smiles": "COc1cc(-c2nc3ccc(C)cc3[nH]2)ccc1OCc1nnc(-c2ccc(CC(C)C)cc2)o1", "growth": "101% (inactive)"}
{"smiles": "O=C(Nc1cccc(F)c1)Nc1cccc(Cl)c1", "growth": "65.8% (inactive)"}
{"smiles": "CCCCOCCOCCOCc1cc2c(cc1Br)OCO2", "growth": "107% (inactive)"}
{"smiles": "CC(C)(C)c1ccc(OCCCCCCN2CCNCC2)cc1", "growth": "86.2% (inactive)"}
{"smiles": "O/N=C1\\CCC2CCCCC2C1", "note": "(stereo unspecified)", "growth": "113% (inactive)"}
{"smiles": "O=c1cc(CSc2nnc(-c3ccccc3)n2-c2ccc(F)cc2)c2ccc3ccccc3c2o1", "growth": "109% (inactive)"}
{"smiles": "CC(C)C[C@H](NC(=O)Cn1ccc2ccccc2c1=O)B(O)O", "growth": "73.5% (inactive)"}
{"smiles": "COc1ccc(-c2nc(-c3nc4ccc(OC)cc4[nH]3)c3ccccn23)cc1", "growth": "71.9% (inactive)"}
{"smiles": "CCn1nc(-c2ccccn2)c2cccnc2c1=S", "growth": "97% (inactive)"}
{"smiles": "CNC(=O)c1cc(Oc2ccc(NC(=O)Nc3ccc(Cl)c(OC(C)C)c3)c(F)c2)ccn1", "growth": "76.8% (inactive)"}
{"system": "K-562 leukemia", "experiment": "NCI-60 one-dose screen, 48 h (100 = growth as untreated, 0 = no growth, -100 = all killed)", "details": "10 µM"}
{"smiles": "COc1ccc2oc(=O)cc(C(c3ccc[nH]3)c3ccc[nH]3)c2c1", "growth": "4.44% (active)"}
{"smiles": "CCCN(CCC)CCCNC(=O)c1cc2c(-c3ccc(OC)c(OC)c3)nn(C)c2s1", "growth": "6.33% (active)"}
{"smiles": "N#Cc1c(-c2ccccc2)nc(SCC(=O)N2CCOCC2)[nH]c1=O", "growth": "89.8% (inactive)"}
{"smiles": "COc1ccc(NC(=O)c2sc3nc4c(cc3c2N)C(O)CCC4)cc1", "note": "(stereo unspecified)", "growth": "80.6% (inactive)"}
{"smiles": "COc1cccc2c1O/C(=C\\c1ccc([N+](=O)[O-])s1)C2=O", "growth": "8.38% (active)"}
{"smiles": "N#Cc1cnc2ccc(NCc3cnc[nH]3)cc2c1Nc1ccc(F)c(Cl)c1", "growth": "66.8% (inactive)"}
{"smiles": "O=C1/C(=C/c2ccc(O)cc2)Oc2ccc(Cl)cc21", "growth": "96% (inactive)"}
{"smiles": "Cc1ccc([P+](Cc2ccccc2)(c2ccccc2)c2ccccc2)cc1", "growth": "2.63% (active)"}
{"smiles": "CCOC(=O)c1c(C)n(-c2ccc(Cl)cc2)c2ccc(OC(=O)/C=C/c3ccccc3)cc12", "growth": "25.4% (inactive)"}
{"smiles": "O=C(O)CCCN1C(=O)NC2(C1=O)c1ccccc1-c1ccccc12", "growth": "99% (inactive)"}
{"smiles": "Cc1cc(C)c2nc(C)c(C)[n+]([O-])c2c1", "growth": "89.2% (inactive)"}
{"smiles": "CCOC(=O)c1sc(Nc2ncccn2)nc1-c1ccccn1", "growth": "108% (inactive)"}
{"smiles": "COc1ccc(-c2[nH]ncc2/C=C/c2cc(C(F)(F)F)[nH]c(=O)n2)cc1", "growth": "86.7% (inactive)"}
{"smiles": "COc1ccc(-c2nc(-c3nc4ccc(C)cc4[nH]3)c3ccccn23)cc1", "growth": "20.4% (inactive)"}
{"smiles": "CC(Oc1ccc(Cl)cc1)c1ccccc1", "note": "(stereo unspecified)", "growth": "101% (inactive)"}
{"smiles": "CCCCCCCCCCN=C(c1ccc(N(C)C)cc1)c1ccc(N(C)C)cc1", "growth": "10.1% (inactive)"}
{"smiles": "c1ccc(COCC[P+](c2ccccc2)(c2ccccc2)c2ccccc2)cc1", "growth": "3.16% (active)"}
{"smiles": "COCCOC(=O)NC(=O)Nc1ccc(/C(=N/O)c2ccc(Cl)cc2)cc1", "growth": "6.7% (active)"}
{"smiles": "O=C(O)c1ccc(CNc2ccc(C(=O)CCl)cc2)cc1", "growth": "92.1% (inactive)"}
{"smiles": "CC(C)C[C@H](NC(=O)CCn1ccc2ccccc2c1=O)B(O)O", "growth": "62.7% (inactive)"}
{"smiles": "COc1cc(CSc2nc3ccc(Cl)cc3c(=O)n2Cc2ccccc2)cc(OC)c1OC", "growth": "12.9% (inactive)"}
{"smiles": "c1ccc(CNc2nc(Nc3ccc(-c4nc5ccccc5[nH]4)cc3)c3cn[nH]c3n2)cc1", "growth": "-17% (active)"}
{"smiles": "CCCCCCCCCCCC(=O)NCCCN(C)C", "growth": "59.4% (inactive)"}
{"smiles": "CCCc1c(C)nc2scc(-c3ccc(Cl)cc3)n2c1=O", "growth": "99.3% (inactive)"}
{"smiles": "COc1ccc(/C=C2\\SC(=S)N(CCCN3CCOCC3)C2=O)c(OC)c1", "growth": "83.8% (inactive)"}
{"smiles": "CCCCN(CCCC)c1ccc(C(=NC(C)CCCN(CC)CC)c2ccc(N(C)C)cc2)cc1", "note": "(stereo unspecified)", "growth": "-51.3% (active)"}
{"smiles": "CCN(CC)CCOC(=O)c1ccc(N=Nc2ccc(O)c(OC)c2)cc1", "growth": "95.3% (inactive)"}
{"smiles": "CCc1ccc(-c2nnc(COc3ccc(-c4nc5ccc(C)cc5[nH]4)cc3OC)o2)cc1", "growth": "33.1% (inactive)"}
{"smiles": "COc1cc(-c2nc3ccc(C)cc3[nH]2)ccc1OCc1nnc(-c2ccc(CC(C)C)cc2)o1", "growth": "46% (inactive)"}
{"smiles": "O=C(Nc1cccc(F)c1)Nc1cccc(Cl)c1", "growth": "10.9% (inactive)"}
{"smiles": "CCCCOCCOCCOCc1cc2c(cc1Br)OCO2", "growth": "94.7% (inactive)"}
{"smiles": "CC(C)(C)c1ccc(OCCCCCCN2CCNCC2)cc1", "growth": "0.864% (active)"}
{"smiles": "O/N=C1\\CCC2CCCCC2C1", "note": "(stereo unspecified)", "growth": "106% (inactive)"}
{"smiles": "O=c1cc(CSc2nnc(-c3ccccc3)n2-c2ccc(F)cc2)c2ccc3ccccc3c2o1", "growth": "82.9% (inactive)"}
{"smiles": "CC(C)C[C@H](NC(=O)Cn1ccc2ccccc2c1=O)B(O)O", "growth": "64% (inactive)"}
{"smiles": "COc1ccc(-c2nc(-c3nc4ccc(OC)cc4[nH]3)c3ccccn23)cc1", "growth": "25.5% (inactive)"}
{"smiles": "CCn1nc(-c2ccccn2)c2cccnc2c1=S", "growth": "35.7% (inactive)"}
{"smiles": "CNC(=O)c1cc(Oc2ccc(NC(=O)Nc3ccc(Cl)c(OC(C)C)c3)c(F)c2)ccn1", "growth": "21.8% (inactive)"}
